Structures are written as SMILES. Results filed as inconclusive are left out. Where a call stands in place of a potency, no number is given. The source made the active and inactive calls. Calls come from the whole dose curve; as a rule, active = well fitted inhibition curve with a large enough effect in the signal ratio in the repeat runs (not every such curve was filed as active); inconclusive = weak or mixed curves, or effect the other way; inactive = no such curve, though single readings can be large or run the other way; the % refers to the signal ratio.
Potency is the fitted concentration of half-maximal effect.

This test deals with Glucocorticoid receptor (Homo sapiens) (UniProt P04150). The experiment in a line: qHTS assay to identify small molecule antagonists of the glucocorticoid receptor (GR) signaling pathway (AID 720692). The conditions noted are these: GR-bla HeLa, beta-lactamase FRET ratio, dexamethasone-stimulated, 18 h; series mostly up to 58.5 µM. From the text: U.S. Tox21 Program National Center for Advancing Translational Sciences [NCATS] NIH Chemical Genomics Center [NCGC] U.S. Environmental Protection Agency [EPA] National Institutes of Environmental Health Sciences [NIEHS] National Toxicology Program [NTP] U.S. Food and Drug Administration [FDA] Tox21 Assay Overview: The Glucocorticoid receptor (GR) is one of the members of the nuclear receptor family of ligand-dependent transcription factors. GR plays a critical role in carbohydrate, protein and lipid metabolisms and programmed cell death. CellSensor GR-bla HeLa cell line (Invitrogen) contains a beta-lactamase reporter gene under the control of the glucocorticoid response element stably integrated into HeLa cells, a cervical cancer cell line that expresses glucocorticoid receptor. The activation of the reporter gene under culture conditions can be detected by fluorescence intensity. This cell line has been used to screen the Tox21 10K compound library and to identify the compounds that inhibit the GR signaling.
Chain of Glucocorticoid receptor (Homo sapiens) (P04150 whole entry, looked up): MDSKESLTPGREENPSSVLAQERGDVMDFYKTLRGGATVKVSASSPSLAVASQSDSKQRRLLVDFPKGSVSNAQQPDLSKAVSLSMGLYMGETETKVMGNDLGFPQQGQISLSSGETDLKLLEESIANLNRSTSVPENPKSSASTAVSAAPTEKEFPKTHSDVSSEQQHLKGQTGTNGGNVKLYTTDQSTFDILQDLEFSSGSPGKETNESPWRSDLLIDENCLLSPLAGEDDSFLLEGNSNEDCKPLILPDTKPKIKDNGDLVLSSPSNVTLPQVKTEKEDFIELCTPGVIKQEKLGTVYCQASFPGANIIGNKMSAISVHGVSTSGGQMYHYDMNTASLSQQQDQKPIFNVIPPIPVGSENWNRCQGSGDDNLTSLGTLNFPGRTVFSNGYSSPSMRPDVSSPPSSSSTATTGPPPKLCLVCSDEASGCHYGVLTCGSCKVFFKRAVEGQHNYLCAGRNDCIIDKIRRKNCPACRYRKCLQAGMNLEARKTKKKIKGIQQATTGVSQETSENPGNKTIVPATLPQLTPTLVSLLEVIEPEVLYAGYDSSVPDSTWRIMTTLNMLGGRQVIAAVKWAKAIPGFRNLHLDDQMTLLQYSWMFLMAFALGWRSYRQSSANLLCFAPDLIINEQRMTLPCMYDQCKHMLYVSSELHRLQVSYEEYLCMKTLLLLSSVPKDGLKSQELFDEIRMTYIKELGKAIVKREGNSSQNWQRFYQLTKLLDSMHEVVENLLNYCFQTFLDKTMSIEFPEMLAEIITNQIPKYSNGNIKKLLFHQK
Tox21 Assay Protocol Summary: The GR-bla HeLa cells were dispensed at 1500 cells/5 ul/well in 1536-well black wall/clear bottom plates using a Multidrop Combi (ThermoFisher Scientific, Waltham, MA) dispenser. After the assay plates were incubated at a 37 C/5% CO2 incubator for 4 hours, 23 nL of compounds dissolved in DMSO, positive controls or DMSO only was transferred to the assay plate by a pintool station (Kalypsys, San Diego, CA), followed by addition of 1 uL of dexamethasone (5 nM, final concentration in the well). The plates were incubated at 37 C for 18 hours. After 1 uL of LiveBLAzerTM B/G FRET substrate was added using a Flying Reagent Dispenser (Aurora Discovery, San Diego, CA), the plates were incubated at room temperature for 2 hours, and fluorescence intensity was measured by an Envision plate reader (PerkinElmer, Shelton, CT).
(In general: qHTS replaces the single test concentration by a dilution series.)
In the case of `CC1(C)S[C@@H]2[C@H](NC(=O)C(c3ccccc3)S(=O)(=O)O)C(=O)N2[C@H]1C(=O)O` (stereo not given in full), the Potency result was “inactive”.
In the case of `CN(C(=O)CN(CCO)CC(=O)N(C)C(C)(C)Cc1ccccc1)C(C)(C)Cc1ccccc1` it was “inactive”; in that of `CCCCCCCCC(CCCCCC)C(=O)O` (stereo not given), 38.9 µM (active); in that of `CCCCCCC(C)(C)C(=O)O`, “inactive”.
On to `O=c1cc(-c2ccccc2)oc2cc(O)cc(O)c12`, for which the Potency is 19.5 µM (active).
The value for `CC1CC(OC(=O)C(O)c2ccccc2)CC(C)(C)N1C` (stereo not given) was “inactive”; that for `CC(CCC(=O)O)C(=O)O` (stereo not given) was “inactive”.
In the case of `CCOC(=O)[C@H](CCc1ccccc1)N[C@@H](C)C(=O)N(CC(=O)O)C1Cc2ccccc2C1` it was “inactive”; in that of `Oc1cccc(O)c1O`, “inactive”.
As for `O=C(CCCN1CC=C(n2c(=O)[nH]c3ccccc32)CC1)c1ccc(F)cc1`, the Potency result is “inactive”.
The value for `CCCC(=O)C(=O)O` was “inactive”.
Regarding `COC(=O)CCS`, the Potency entry is “inactive”.
The value for `CC1(C)[C@@H](OC(=O)CCC(=O)O)CC[C@]2(C)[C@H]3C(=O)C=C4[C@@H]5C[C@@](C)(C(=O)O)CC[C@]5(C)CC[C@@]4(C)[C@]3(C)CC[C@@H]12` was “inactive”.
In the case of `CCCCCCCC/C=C\CCCCCCCCO` it was “inactive”.
In the case of `CN1CC(=O)N2[C@H](c3ccc4c(c3)OCO4)c3[nH]c4ccccc4c3C[C@@H]2C1=O` it was “inactive”; in that of `Cc1ccc(C(C)(C)O)cc1`, “inactive”.
For `CCOC(C)=O`, the Potency entry is “inactive”.
Turning to `Cc1ccc2c(Br)cc(Br)c(O)c2n1`, the Potency was 23.9 µM (active).
In the case of `Cc1ccco1` it was “inactive”; in that of `O=C(O)c1cccc(-c2noc(-c3ccccc3F)n2)c1`, “inactive”.
In the case of `Cc1cc2c(OCC(CNC(C)(C)C)OC(=O)c3ccccc3)cccc2[nH]1` (stereo not given) it was “inactive”; in that of `CCCCC(CC)COP(=O)(O)O` (stereo not given), 49.8 µM (active).
In the case of `c1csc(SSc2cccs2)c1` it was “inactive”; in that of `CN1C(C(=O)Nc2ccccn2)=C(O)c2sccc2S1(=O)=O`, “inactive”; in that of `CN1CCCC(n2nc(Cc3ccc(Cl)cc3)c3ccccc3c2=O)CC1` (stereo not given), “inactive”.
With `CC1=C(Br)C(=O)C(Br)=C/C1=C(/c1ccccc1S(=O)(=O)O)c1cc(Br)c(O)c(Br)c1C`, the Potency entry was “inactive”.
In the case of `CC(=O)[C@H]1[C@H](C#N)C[C@H]2[C@@H]3CC=C4C[C@@H](O)CC[C@]4(C)[C@H]3CC[C@@]21C` it was 10.6 µM (active).
In the case of `NNC(=O)CP(=O)(c1ccccc1)c1ccccc1` it was “inactive”.
Take `NC1[C@H]2CN(c3nc4c(cc3F)c(=O)c(C(=O)O)cn4-c3ccc(F)cc3F)C[C@@H]12` (stereo not given in full): the Potency entry is “inactive”.
The value for `OC(CCN1CCCC1)(c1ccccc1)C1CCCCC1` (stereo not given) was “inactive”; that for `CCCCN1CCCC1C(=O)Nc1c(C)cc(C)cc1C` (stereo not given) was “inactive”.
In the case of `COc1ccccc1N1CCN(CCCCNC(=O)c2ccc(-c3ccc(C(C)=O)cc3)cc2)CC1` it was “inactive”; in that of `C=C/C(C)=C/C/C=C(\C)CCC=C(C)C`, 38.9 µM (active); in that of `CCC(C)(C)OC`, “inactive”.
Turning to `CC(C)C=O`, the Potency result was “inactive”.
In the case of `N#CCCN(CCO)CCO` it was “inactive”.
In the case of `Cc1cc(C)cc(N)c1` it was “inactive”; in that of `C=CC(=O)[O-].C=CC(=O)[O-].[Zn+2]`, “inactive”.
In the case of `COc1cc(C(=O)NCCCCCC(=O)O)cc(OC)c1OC` it was “inactive”; in that of `C[C@@]12CCC[C@H]1[C@@H]1CC[C@H]3C[C@@H](O)CC[C@]3(C)[C@H]1CC2`, “inactive”.

The record behind these values is PubChem BioAssay (Tox21).
